Data: article PMC4336329 (PLoS ONE, 2015)
Screen size: about 310,000 compounds; about 14,000 (4.5%) showed an effect of 50% or more. The effect is printed as a negative number. This excerpt belongs to a sample that is enriched for strong results.

Molecular target: human ether-à-go-go-related gene (hERG) potassium channel (human, UniProt Q12809)
Assay: primary screen, population patch clamp on CHO cells stably expressing hERG; higher = less effect of the substance
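Also: peak tail current of the secondary pulse compared with the same well before compound.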

Sequence of human ether-à-go-go-related gene (hERG) potassium channel (Q12809 whole entry, looked up): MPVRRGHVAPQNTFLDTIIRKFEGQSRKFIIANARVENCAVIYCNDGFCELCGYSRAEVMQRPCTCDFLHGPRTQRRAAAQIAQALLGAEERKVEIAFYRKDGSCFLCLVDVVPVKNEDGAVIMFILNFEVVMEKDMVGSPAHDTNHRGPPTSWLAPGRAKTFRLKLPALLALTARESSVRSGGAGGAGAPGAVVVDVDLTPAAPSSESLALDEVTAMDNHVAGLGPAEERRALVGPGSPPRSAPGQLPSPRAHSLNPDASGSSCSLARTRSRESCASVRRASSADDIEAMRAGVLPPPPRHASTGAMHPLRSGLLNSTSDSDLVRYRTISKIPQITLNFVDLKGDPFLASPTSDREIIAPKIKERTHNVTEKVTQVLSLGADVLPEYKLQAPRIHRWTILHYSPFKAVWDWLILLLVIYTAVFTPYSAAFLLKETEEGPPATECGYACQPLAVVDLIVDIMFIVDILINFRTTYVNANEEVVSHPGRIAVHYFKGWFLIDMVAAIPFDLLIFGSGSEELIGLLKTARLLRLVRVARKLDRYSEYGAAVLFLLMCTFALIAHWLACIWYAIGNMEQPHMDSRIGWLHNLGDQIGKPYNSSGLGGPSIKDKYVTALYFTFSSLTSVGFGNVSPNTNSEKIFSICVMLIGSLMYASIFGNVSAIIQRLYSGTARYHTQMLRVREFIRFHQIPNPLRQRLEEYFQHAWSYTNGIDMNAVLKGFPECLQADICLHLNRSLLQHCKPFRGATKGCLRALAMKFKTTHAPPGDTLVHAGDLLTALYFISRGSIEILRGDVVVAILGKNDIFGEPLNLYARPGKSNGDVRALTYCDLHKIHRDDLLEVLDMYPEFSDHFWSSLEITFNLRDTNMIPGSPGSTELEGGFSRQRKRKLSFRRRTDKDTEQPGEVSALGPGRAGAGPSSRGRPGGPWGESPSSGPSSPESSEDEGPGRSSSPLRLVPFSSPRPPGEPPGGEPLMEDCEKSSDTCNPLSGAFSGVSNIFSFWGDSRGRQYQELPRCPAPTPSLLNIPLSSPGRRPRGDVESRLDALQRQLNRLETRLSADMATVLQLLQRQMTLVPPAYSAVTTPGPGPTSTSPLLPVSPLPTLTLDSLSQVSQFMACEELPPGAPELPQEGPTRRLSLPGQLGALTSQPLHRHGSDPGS

Structure (SMILES) | hERG current change (%, negative = inhibition) at 10uM [%]
Cc1cc(C(=O)Nc2sc(C)c(C)c2C#N)c(C)o1 | 20.6
Cn1c(=O)c2c(-c3ccc(C(C)(C)C)cc3)n(N3CCOCC3)cc2n(C)c1=O | -26.7
Cn1c(=O)c2c(nc(NCc3ccco3)n2CC(O)COc2ccccc2)n(C)c1=O (stereo not drawn) | -25.9
O=C(O)c1ccc(S(=O)(=O)N2CCC3(CC2)CC(=O)c2ccccc2O3)cc1 | 11.5
COCCCNC(=O)c1cccn2c(=O)c3cc4ccccc4cc3nc12 | -42.2
O=C(NN1C(=O)c2ccccc2NC1c1ccc([N+](=O)[O-])o1)c1ccc([N+](=O)[O-])cc1 (stereo not drawn) | -65.5
COc1ccc(C(=O)N/C(=C/c2cccs2)C(=O)NN)cc1OC | 13.7
CCn1c(SCC(=O)NC(=O)NC(C)(C)C)nc2ccccc21 | 4.41
COc1ccccc1C(=O)Nc1ccnn1C1CCN(Cc2csc(C(C)=O)c2)CC1 | -72.9
CCOC(=O)C1CCCN(C(=S)Nc2cccc(Cl)c2)C1 (stereo not drawn) | -5.74
Cc1ccc(S(=O)(=O)N2CCCC2C(=O)Nc2nc3ccccc3s2)cc1 (stereo not drawn) | -14.8
C=CCCN(Cc1ccccc1)S(=O)(=O)c1ccccc1Br | 3.42
O=C(c1cc(-c2ccncc2)nc2ccc(Br)cc12)N1CCN(c2ccccn2)CC1 | -37.2
CCCN1C2CCCC1CC(NC(=O)Nc1cccc(C(C)=O)c1)C2 (stereo not drawn) | -5.62
COc1ccccc1N1CCN(C(=O)CNC(=O)c2cn(-c3ccccc3OC)c(=O)c3ccccc23)CC1 | -15.6
CSc1ncccc1C(=O)OCC(=O)c1ccc(S(=O)(=O)N2CCCCC2)cc1 | 23.5
COc1cc(-c2nc3cccc(C)n3c2NCC2CCCO2)ccc1O (stereo not drawn) | -51.4
COc1ccc(N2CC(C(=O)N3CCC(c4nc5ccccc5[nH]4)CC3)CC2=O)cc1 (stereo not drawn) | -19.3
CCOC(=O)N1CCN(c2nc(C)c3c(n2)CCCC3=O)CC1 | 7.97
CC1CCCCN1C(=O)/C(=C\c1ccccc1)c1ccccc1 (stereo not drawn) | -17.4
CCN1CCN(CCOCCOc2ccccc2)CC1.O=C(O)C(=O)O | 10.8
Cc1ccc(N(Cc2ccccc2)C(=O)c2cccc(S(=O)(=O)N3CC(C)OC(C)C3)c2)cc1 (stereo not drawn) | -7.01
CCNC(=S)N/N=C1\CCCCc2ccccc21 | -3.93

Structure (SMILES) | hERG current change (%, negative = inhibition) at 10uM [%]
CCN1/C(=C\C=C(C(C)=O)C(C)=O)Sc2ccccc21 | -2.64
CCOCCCNc1c(CC)c(C)c(C#N)c2nc3ccccc3n12 | -42.3
OCC1(CCOc2ccccc2)CCN(Cc2ccc(OC(F)F)cc2)CC1 | -79
CCCCC(=O)Nc1ccc(NC(=S)NC(=O)CC)cc1OC | -0.84
Cc1ccc(NC(=O)Cn2c(-c3ccc(F)cc3)cnc2SCC(=O)Nc2c(C)cccc2C)cc1 | 16
CCOC(=O)N1CCN(c2nc(-c3ccco3)cc(C(F)(F)F)n2)CC1 | -3.17
O=C(Nc1nccs1)c1ccc(Cl)cc1[N+](=O)[O-] | -9.1
COc1ccc(-c2cc(C)no2)cc1S(=O)(=O)N(C)c1ccc(C)c(C)c1 | -1.83
C=CCSc1nc2c(c(=O)[nH]1)C(C(C)C)C(C#N)=C(N)O2 (stereo not drawn) | 3.05
CCOC(=O)N1CCC(N2Cc3cccc(C(=O)N4CCN(C5CCCCC5)CC4)c3C2=O)CC1 | -62.4
Cc1ccc2c(c1)C1CN(C)CCC1N2Sc1ccccc1[N+](=O)[O-] (stereo not drawn) | -62.8
O=S(=O)(Nc1ccc(F)cc1)N1CCCCCC1 | -15.6
CC(C)(C)CN1CCN(Cc2nc(-c3ccc(F)cc3)cs2)CC1CCO (stereo not drawn) | -62.5
CC(C)CCCN1CCN=C1Nc1ccccc1 | -3.11
COc1cccc(N=C2SC(C(=O)Nc3ccc(F)cc3)CC(=O)N2C)c1 (stereo not drawn) | -11
CCCc1cc(C(=O)Nc2ccc(C(=O)OC)cc2)cs1 | 5.28
O=C(Nc1ccc(F)cc1)c1ccc2c(=O)n3c(nc2c1)CCCCC3 | -51.8
COc1ccccc1CNS(=O)(=O)c1c(C)nc2scc(C)n2c1=O | -8.78
COc1ccccc1NC(=O)C(C)NS(=O)(=O)c1ccc(Cl)cc1 (stereo not drawn) | -0.716
COc1cc(-c2nc(CN3CCN(CC(C)C)C(=O)[C@@H]3C)c(C)o2)ccc1F | -14.2
CC(C)NC(=O)Cn1nc(C(F)(F)F)c2c1CCC2 | 7.42
CCOc1ccc(CN2CCN(CC3CC3)CC2CCO)cc1 (stereo not drawn) | -67.1
